Laboratory results published in PubChem BioAssay AID1159580 (chemical genetic matrix, 2015).
Among all 5,500 compounds or so, about 2,000 (36%) were called active. Another 18% or so got no clear call; they are omitted. No stated cut-off is given here; in the data, active means normalized growth mostly below about 0.91 (no sharp cut-off); inconclusive means no clear call, values can overlap the other calls; inactive means mostly above about 0.92. The list shows a part of the results.

Assay: chemical genetic growth profiling, strain panel (AID 1159580);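 further: tested at 20 µM; growth read once vehicle control cultures reached saturation at 30 °C; 1 = growth at the plate median or of vehicle wells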
Details: S. cerevisiae deletion strains, growth OD

Measured: normalized growth

C[C@@H]1O[C@@H](O[C@H]2C[C@@H](O)[C@]3(CO)[C@H]4[C@H](O)C[C@]5(C)[C@@H](C6=CC(=O)OC6)CC[C@]5(O)[C@@H]4CC[C@]3(O)C2)[C@H](O)[C@H](O)[C@H]1O
inactive: locus YAL040C, strain CLN3, stronger effect = lower value 0.989 | locus YCL061C, strain MRC1 (second series), stronger effect = lower value 0.996 | locus YDR150W, strain NUM1, stronger effect = lower value 1 | locus YDR363W, strain ESC2, stronger effect = lower value 0.984 | locus YER002W, strain NOP16, stronger effect = lower value 1.02 | locus YGR078C, strain PAC10, stronger effect = lower value 0.985 | locus YGR229C, strain SMI1, stronger effect = lower value 0.993 | locus YJR075W, strain HOC1, stronger effect = lower value 0.997 | locus YMR263W, strain SAP30, stronger effect = lower value 0.996 | locus YMR307W, strain GAS1, stronger effect = lower value 0.995 | locus YNL175C, strain NOP13, stronger effect = lower value 1.02 | locus YNL197C, strain WHI3, stronger effect = lower value 1.03 | locus YNL224C, strain SQS1, stronger effect = lower value 0.988 | locus YOR083W, strain WHI5 (second series), stronger effect = lower value 1
